Bioassay records as filed in PubChem.
IL1B secr inh: inflammasome signaling inhibition, IL-1 beta readout; THP-1 LPS/ATP IL-1B secretion, AlphaLISA, 16 h; hits give low values; AID 743279; activity change, % at 57.5 µM; 360,000 tested, 4.7% active; in the data active = activity change below about -50%; inconclusive = mostly about -30% to -49%
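THP-1 cells pretreated 1 hr with compounds (up to 57.5 uM final), then stimulated with LPS (250 ng/mL final) plus ATP (1.25 mM final); secreted IL-1B measured by AlphaLISA after 16 hr, decreased signal indicating inhibition.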
HT1080 IDH1KD tx: kills HT-1080 cells with IDH1 knockdown. HT-1080 IDH1 knockdown viability, ATP luminescence, 48 h. Potency, µM (series often up to 46.1 µM), for inactives: at the top dose activity, negative = toxicity, usual class: cytotoxic. 360,000 tested, 2% active;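 note: potency is the fitted concentration of half-maximal effect; 0% = DMSO wells and -100% = cell-free medium wells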
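Assay cells: HT-1080 with IDH1 knockdown, 750 per well, RPMI/5% FBS. Exposure: 48 h at 37 °C following 2 h pre-incubation. Read: CellTiter-Glo luminescence; fitted concentration-response, curve class assigned.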
DT40 TDP1 CPT: DT40-hTDP1 cell growth loss with CPT; chicken DT40 Tdp1-/-;hTDP1 cells + 20 nM CPT, ATP luminescence, 48 h; Potency, µM (top dose mostly 46.2 µM), inactives show at the highest dose activity change, negative = growth inhibition, hits mostly inhibitors; AID 686979; 420,000 tested, 12% active; note: potency is the fitted concentration of half-maximal effect; nearly all actives have a fitted effect of over 55% in size
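Cell growth measured by CellTiter-Glo luminescence after a minimum 48 h, 37 C compound exposure with 20 nM CPT in Tdp1-knockout DT40 cells stably expressing hTDP1, seeded 400/well; qHTS titration format.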
HT1080NT lethal: kills 2HG-producing HT-1080-NT fibrosarcoma cells. 360,000 tested, 1.6% active. HT-1080-NT fibrosarcoma viability, CellTiter-Glo ATP luminescence, 48 h. Potency, µM (highest dose often 46.1 µM), for the others: at the top dose activity, negative = less viability, hits mostly cytotoxic;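 note: NT is the 2HG producing partner of a matched IDH1 knockdown line; potency is the fitted concentration of half-maximal effect; 0% = DMSO-treated cells and -100% = media-only wells without cells; nearly all actives have a fitted effect of over 55% in size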
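750 cells/well, RPMI + 5% FBS; 2 h settle, compound pin-transfer, 48 h at 37 degrees C. CellTiter-Glo 10 min RT, luminescence. Normalized to DMSO and media-only wells.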
TDP1 cell noCPT: qHTS for Inhibitors of human tyrosyl-DNA phosphodiesterase 1 (TDP1): qHTS in cells in absence of CPT; DT40 Tdp1-/- hTDP1 cells, no CPT, ATP luminescence, 48 h; Potency, µM (highest dose often 46.2 µM), inactives show at the highest dose activity change, negative = growth inhibition, usual class: inhibitors; 420,000 tested, 15% active; note: potency is the fitted concentration of half-maximal effect; nearly all actives have a fitted effect of over 55% in size
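No-CPT arm: Tdp1-/-;hTDP1 DT40 cells (400/well) plus compounds, incubated ≥48 hr at 37 °C. Readout CellTiter-Glo luminescence.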
* = called active by the depositor; u = inconclusive; x = not tested or not shown; ! = not active in a repeat. Sampled rows, rich in hits. Any-hit rate of the full collection: about 19%. Unless noted, calls come from the whole dose curve; as a rule, active = well fitted curve in the direction sought with a large enough effect; inconclusive = small, poorly fitted or top-dose-only effect, or another doubt; inactive = no such curve, though single readings can be large; an effect the other way counts as inactive or inconclusive. Unless noted, % is set by controls: 0 for no effect and ±100 for the full control effect.

SMILES	IL1B secr inh	HT1080 IDH1KD tx	DT40 TDP1 CPT	HT1080NT lethal	TDP1 cell noCPT
COc1ccc2c(c1)C=C([C@@H]1C[C@H]3CN(c4ccccc4)C(=O)[C@]34CCCN14)CO2	-2.1	-0.5%	u	-1.0%	20.6µM*
CCCCN(C(=O)COC(=O)c1sccc1C)c1c(N)n(CCC)c(=O)[nH]c1=O	-7.4	7.0%	-4.8%	14.3%	-21.8%
Oc1ccccc1C1=NC(c2ccccc2)NC(c2ccccc2)C1 (configuration not stated)	u	-0.1%	u	15.4%	18.4µM*
Cc1ccc(Cl)cc1-n1c(CCC(=O)O)ccc1-c1cccs1	x	x	11.2%	x	0.7%
C=CCn1c(SCC(=O)NCC)nnc1-c1cc2c(s1)CCC(CC)C2 (configuration not stated)	-12.2	-11.6%	23.1µM*	0.5%	16.4µM*
O=C(c1ccc(NC(=S)Nc2ccc(Cl)c(Cl)c2)cc1)N1CCCC1	-99.3*	-21.7%	u	-19.2%	u
CSc1ccccc1NC(=O)COC(=O)CSc1ccc(C)cc1	15.8	-0.6%	-2.4%	-13.4%	-2.0%
CC(C)N(Cc1ccccc1)C(=O)CCc1ccccc1	-24.2	3.2%	14.6µM*	-2.0%	u
Cc1ccc2cccc(S(=O)(=O)N3CCCc4ccccc43)c2n1	5.5	-16.6%	u	-24.0%	u
CNCC(O)CN(c1ccccc1)c1ccccc1 (configuration not stated)	u	-4.0%	u	-13.4%	u
[O-]/[N+](=C\c1ccncc1)c1ccc(Br)cc1	-26.2	-1.3%	8.2µM*	-0.3%	u
S=C(NCC1CCCO1)N1CCN(Cc2ccccc2)CC1 (configuration not stated)	-6.5	0.9%	2.4%	1.7%	-19.3%
CN1CCN(CCCNc2nc3ccccc3c3nc(-c4ccccc4)nn23)CC1	-7.4	24.5%	u	11.0%	13µM*
CCOC(=O)C1(Cc2cccc(OC)c2)CCN(Cc2cccc(OC)c2O)CC1	u	u	23.1µM*	u	20.6µM*
CCC(C)Sc1nc2ccccc2c(=O)[nH]1 (configuration not stated)	-12.5	-11.0%	u	-11.1%	u
COC(=O)CS(=O)(=O)c1nc2ccccc2nc1N1CCCCC1	x	x	20.6µM*	x	13µM*
CC1CCc2c(C(=O)Nc3ccc(N4CCOCC4)cc3)csc2C1 (configuration not stated)	-3.9	-22.5%	-0.3%	u	u
CCC(=O)C1=C(O)C(c2cccc(Oc3ccccc3)c2)CCC1=O (configuration not stated)	0.0	-5.4%	20.6µM*	-0.5%	9.2µM*
Cc1c(CCOC(=O)CC23CC4CC(CC(C4)C2)C3)sc[n+]1Cc1ccccc1	u	u	2.06µM*	u	1.84µM*
O=C(Nc1nc2c(s1)CCCC2)c1ccc(Br)o1	-18.2	-18.2%	u	-10.0%	14.6µM*
CCCOc1ccc2c(C)c(CC(=O)OC)c(=O)oc2c1	-18.3	-0.5%	u	4.7%	10.3µM*
CSc1cccc(NC(=O)c2cc(S(=O)(=O)N3CCc4ccccc43)cn2C)c1	-14.5	-13.4%	14.6µM*	-7.0%	25.9µM*
Cc1ccc(S(=O)(=O)Nc2ccc(Br)cc2/C=N/n2cnnc2)cc1	10.8	u	u	12.6µM*	29.1µM*
COc1cccc(C(NC(C)=O)c2ccc3cccnc3c2O)c1 (configuration not stated)	203.1	u	0.731µM*	-9.1%	0.92µM*
C[C@H]1[C@H](C)CC[C@]2(C(=O)O)CC[C@]3(C)C(=CCC4[C@@]5(C)C[C@@H](O)[C@H](O)[C@@](C)(CO)[C@@H]5CC[C@]43C)[C@H]12 (some centres not stated)	x	x	0.7%	x	u
SMILES	IL1B secr inh	HT1080 IDH1KD tx	DT40 TDP1 CPT	HT1080NT lethal	TDP1 cell noCPT
COc1ccc(OC)c(CNc2ncnc3c2nc2n3CCCC2)c1	x	x	13µM*	x	u
CC(=O)C1=C(c2ccc(C)c(C)c2)N(C(C)=O)n2c(nnc2-c2ccc(Cl)cc2)S1	x	x	5.17µM*	x	4.61µM*
CN(C)/C=N/c1sc2c(c1C#N)CC(C)(C)NC2(C)C	-0.7	10.9%	-4.7%	7.6%	0.7%
CC(C)n1nc(C(=O)NCc2ccc3c(c2)OCO3)c2ccccc2c1=O	28.1	-2.3%	16.4µM*	-2.3%	20.6µM*
CCOC(=O)N1CCN(c2nc(-c3ccc(Cl)cc3)cs2)CC1	-1.4	28.8%	-26.2%	5.6%	u
O=C(N/N=C/c1cccc2nccnc12)c1ccncc1	33.3	u	u	-22.8%	u
CC(NC(=O)COC(=O)c1ccc([N+](=O)[O-])o1)c1ccccc1 (configuration not stated)	-12.9	-0.5%	-24.1%	4.6%	-14.4%
N#CC(C#N)=C1c2cc(S(N)(=O)=O)ccc2-c2ccc(S(N)(=O)=O)cc21	-21.6	-0.5%	16.4µM*	-24.1%	20.6µM*
O=C(N/N=C/c1ccc(Cl)cc1Cl)c1cccc(N2CCCC2=O)c1	u	-8.1%	-27.0%	-4.2%	-22.6%
C=CCn1c(=O)/c(=C/c2ccc(F)cc2)s/c1=C(\C#N)c1nnc2n1CCCCC2	-67.1*	-0.4%	23.1µM*	-16.2%	16.4µM*
CCCCC1(COC(=O)CCC(=O)O)C(=O)N(c2ccccc2)N(c2ccccc2)C1=O	-3.7	5.0%	0.0023µM*!	-7.9%	u
COC(=O)c1ccccc1NC1=C/C(=N\S(=O)(=O)c2cccs2)c2ccccc2C1=O	-92.1*	6.31µM*	3.26µM*	20.6µM*	5.8µM*
CCOc1ccc(C(=O)Nc2ccc3oc(-c4ccncc4)nc3c2)cc1	x	x	-20.8%	x	-29.5%
CN1CCC(Nc2ncc3ncnc(Nc4ccc(F)c(Cl)c4)c3n2)CC1	x	x	u	x	21.1µM*
c1cncc(CNc2cccc(-c3nc4ccccc4[nH]3)c2)c1	-15.0	-15.7%	u	u	u
COc1ccc(CN2C3CCC2CC(NC(=O)c2cc(OC)c(OC)c(OC)c2)C3)cc1 (configuration not stated)	-19.1	6.7%	-4.5%	11.3%	21.0%
Cc1ccc(N(CC(O)Cn2nc(C)cc2C)S(=O)(=O)c2ccc3ccccc3c2)cc1 (configuration not stated)	u	-2.0%	u	-9.2%	18.4µM*
Cc1cc(Cl)ccc1OCC(=O)N(Cc1ccco1)c1c(N)n(Cc2ccccc2)c(=O)[nH]c1=O	0.0	1.2%	u	-2.2%	u
Cc1cccc(C)c1NC(=O)C(c1ccccc1)N1CCN(c2ccc(C(F)(F)F)cn2)CC1 (configuration not stated)	0.0	0.1%	23.1µM*	3.1%	u
CN(c1ccccc1)c1ccc(/C=N/N2CCOCC2)cc1	-17.4	0.2%	2.3%	-0.6%	-15.8%
